PubChem BioAssay (NCI)
About 79,000 compounds went through this panel and 15% of them were active in at least one assay; those are over-represented in the sample as a whole. No stated cut-off is given here; in the data, active means growth inhibition above about 70%; inactive means the rest.

Legend:
[1] = NCI Yeast Anticancer Drug Screen. Data for the rad50 strain (AID 155);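 further: 0% = growth of vehicle-only cultures of the same strain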; conditions: S. cerevisiae rad50 strain growth inhibition; at 50.0 µM; stronger effect = higher value
Summary of the method: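 Compounds were tested on a yeast strain with an engineered DNA damage repair alteration; the reported value is growth inhibition normalised to vehicle treatment.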

[2] = NCI Yeast Anticancer Drug Screen. Data for the mec2-1 strain (AID 157); conditions: S. cerevisiae mec2-1 strain, at 50.0 µM, stronger effect = higher value
Summary of the method: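 Test agents were screened against the mec2-1 yeast strain, with defined DNA repair or cell cycle alteration. Growth was scored as inhibition against vehicle-only controls.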

[3] = NCI Yeast Anticancer Drug Screen. Data for the sgs1 mgt1 strain (AID 161);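 further: 0% = growth of cultures given vehicle only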; conditions: S. cerevisiae sgs1 mgt1 strain, at 50.0 µM, stronger effect = higher value
Summary of the method: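 Test agents were incubated with a DNA-repair-mutant yeast strain. Growth was then read and compared against vehicle-treated controls.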

[4] = NCI Yeast Anticancer Drug Screen. Data for the cln2 rad14 strain (AID 165);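 further: 0% = growth equal to vehicle treated cultures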; conditions: S. cerevisiae cln2 rad14 strain, at 50.0 µM, stronger effect = higher value
Summary of the method: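 Growth of compound-exposed yeast (cln2 rad14 genotype) measured and expressed as inhibition relative to vehicle.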

[5] = NCI Yeast Anticancer Drug Screen. Data for the bub3 strain (AID 167); conditions: S. cerevisiae bub3 mutant strain, at 50.0 µM, stronger effect = higher value
Summary of the method: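 Growth of a checkpoint-deficient yeast mutant is measured after compound exposure. Values represent inhibition relative to vehicle.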

[6] = NCI Yeast Anticancer Drug Screen. Data for the mlh1 rad18 strain (AID 175); conditions: S. cerevisiae mlh1 rad18 strain growth inhibition; at 50.0 µM; stronger effect = higher value
Summary of the method: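 In this whole-cell yeast screen, a strain with altered DNA damage repair is challenged with compound, and its growth is measured against matched vehicle-treated controls.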

Measured: growth inhibition

CCOC(=O)C(NC(=O)CC)(Nc1ccccc1OC)C(F)(F)F (configuration not stated)
inactive: [1] -40.9% | [2] -28.6% | [3] -28.6% | [4] -17.3% | [5] -25.2% | [6] -31.5%

O=C1c2cccc3c([N+](=O)[O-])ccc(c23)C(=O)N1CCc1ccccn1
inactive: [1] 24.9% | [2] 19.2% | [3] 45.5% | [4] 1.95% | [5] 17.9% | [6] 26.6%

Cc1cccc(NC(=O)CCCCCCCCC(=O)Nc2cccc(C)c2C)c1C
inactive: [1] -4.8% | [2] 0.7% | [3] -2.3% | [4] -41.4% | [5] -2.05% | [6] 12.2%

COC(=O)C(C(=O)C(=O)Nc1ccc(Br)cc1)c1nc2ccc(Cl)cc2[nH]c1=O (configuration not stated)
inactive: [1] -11% | [2] -5.1% | [3] 21.9% | [4] 7.05% | [5] -1.55% | [6] 2.8%

O=C(/C=C/c1cccc([N+](=O)[O-])c1)Nc1cccnc1
inactive: [1] 7.55% | [2] -1.35% | [3] 38.9% | [4] -11.8% | [5] 29.9% | [6] 24.1%

O=C1/C(=C/c2ccc(O)c(O)c2)CC/C1=C\c1ccc(O)c(O)c1
inactive: [1] -18.9% | [2] -23.9% | [3] -21% | [4] 10.9% | [5] -16.1% | [6] -22.6%

COc1ccc(C(O)Cc2ccccc2)cc1 (configuration not stated)
inactive: [1] -4.9% | [2] -19.4% | [3] 5.6% | [4] -16.9% | [5] -18.4% | [6] -6.4%

O=C1CC2C3CC(Br)C4C3CC2C14 (configuration not stated)
inactive: [1] 4.95% | [2] -0.25% | [3] 1.75% | [4] 6.5% | [5] 7.2% | [6] 4.75%

CC(=O)OCC1OC(n2c(C)cc(C)c(C#N)c2=S)C(OC(C)=O)C(OC(C)=O)C1OC(C)=O (configuration not stated)
inactive: [1] 21.2% | [2] 16.6% | [3] -5.35% | [4] -14.9% | [5] -6.05% | [6] 32.4%

CC(C)(CCN)[N+](=O)[O-]
inactive: [1] -5.15% | [2] 9.15% | [3] 17.9% | [4] -88.3% | [5] 5.55% | [6] -2.5%

O=P(O)(Cc1ccccc1)OCC1(O)OCC(O)C(O)C1O (configuration not stated)
inactive: [1] -16.1% | [2] -6.35% | [3] -28.6% | [4] 12.7% | [5] -19.8% | [6] -23.2%

O=C(O)C(=O)O.[Co+3].[NH-]C(Cc1ccccc1)C(=O)[O-].[NH-]CCN(CC[NH-])CC[NH-] (configuration not stated)
inactive: [1] 28.2% | [2] 15.8% | [3] 8.8% | [4] 22.6% | [5] 2.7% | [6] 25.6%

O=C(O)CC1CCCCCC1
inactive: [1] 21.9% | [2] 8.25% | [3] 12.8% | [4] 12.9% | [5] 32.8% | [6] 12%

Fc1ccc2nc3ccccc3c(SCCNCCSc3c4ccccc4nc4ccc(F)cc34)c2c1
inactive: [1] 43.4% | [2] -4.75% | [3] 17% | [4] 16.1% | [5] 1.5% | [6] 35.2%

CC(=O)Oc1ccc(-c2ccccc2)cc1C(=O)O
inactive: [1] 5.9% | [2] 1.55% | [3] 29.4% | [4] -15.7% | [5] 41.3% | [6] 11.6%

COc1ccc(C)cc1Sc1ccc(C)cc1[N+](=O)[O-]
inactive: [1] -6.2% | [2] -6.7% | [3] -3.2% | [4] -27.5% | [5] 10% | [6] -22.9%

CCCCCCCCCCCC(=O)Nc1ccc(N(C)C(C)=O)cc1
inactive: [1] -14.4% | [2] -3.95% | [3] -9.1% | [4] -1.35% | [5] 7.2% | [6] -10.1%

CCCC/C=C(\C)C(C)(C#N)C(=O)OCC (configuration not stated)
inactive: [1] -35.4% | [2] -0.4% | [3] -4.5% | [4] -14% | [5] -17.9% | [6] -3.15%

COc1cccc([N+](=O)[O-])c1
inactive: [1] 18.3% | [2] 32.2% | [3] -14.8% | [4] -5.9% | [5] -0.9% | [6] 5.75%

[N-]=[N+]=NC(=O)C1C(c2ccccc2)=C1c1ccccc1
inactive: [1] 45.5% | [2] 6.8% | [3] -0.2% | [4] 23.7% | [5] 27.8% | [6] -10.2%

COc1ccc2nc3cc(Cl)ccc3c(Nc3ccc(C(O)CCN(C)C)cc3)c2c1 (configuration not stated)
inactive: [1] 39.8% | [2] -2.1% | [3] 25.4% | [4] 24.4% | [5] -2.1% | [6] 5.3%

COC(=O)/C(=N/O)C(C(=O)OC)C(=O)C(=O)Nc1c(Cl)cc(C)cc1S(=O)(=O)O (configuration not stated)
inactive: [1] 6.4% | [2] 4.35% | [3] -22.4% | [4] -14.1% | [5] -2.9% | [6] 8.15%

N#CC(NNC(=O)c1ccccc1O)c1cccc(O)c1 (configuration not stated)
inactive: [1] 10.8% | [2] -0.25% | [3] 10.6% | [4] -6.7% | [5] 25.7% | [6] -25%

O=C(NCCN1CCCCC1)c1cccc(I)c1
inactive: [1] 2.45% | [2] -4.85% | [3] 15.5% | [4] 28.3% | [5] 8.15% | [6] 16%

N#Cc1c2c(c(=S)n(-c3ccc(Cl)cc3)c1N)CCCC2
inactive: [1] -4.4% | [2] -3.35% | [3] -5.8% | [4] 1.75% | [5] 6.85% | [6] -7.2%

N#CCCCCN1CCOCC1
inactive: [1] 10.3% | [2] -7.5% | [3] -21.7% | [4] 22.1% | [5] -8.9% | [6] 20.7%

NC(=O)c1ccccc1O
inactive: [1] 13.5% | [2] 5.15% | [3] 11.4% | [4] 6.2% | [5] 0.6% | [6] 15.2%

COc1ccc(Cc2ccc(CO)cc2)cc1
inactive: [1] 4.6% | [2] -18.9% | [3] -31.9% | [4] -20% | [5] -7.7% | [6] -14.2%

O=[N+]([O-])c1cccc(/C=C/c2cc(N(CCO)CCO)c3ccccc3n2)c1
inactive: [1] 48.1% | [2] 12.8% | [3] 11.1% | [4] 3.5% | [5] -6.6% | [6] 22.2%

COC(=O)/C(=C/C=C/c1ccccc1)N=[N+]=[N-]
inactive: [1] -20.5% | [2] 7.5% | [3] -12% | [4] -11.6% | [5] 3.2% | [6] -10.1%

C=CCn1ccc(=O)nc1SCc1ccccc1
inactive: [1] 5.45% | [2] -4.8% | [3] 0.4% | [4] -33.5% | [5] 3.35% | [6] 0.05%

O=CNNC(=O)Nc1cccc2ccccc12
inactive: [1] -29.9% | [2] -8.85% | [3] -20% | [4] -5.75% | [5] -32.1% | [6] -25.5%

CCOC(=O)NC(=O)c1cn(CCCCCOC(=O)NCCCCCCNC(=O)OCCCCCn2cc(C(=O)NC(=O)OCC)c(=O)[nH]c2=O)c(=O)[nH]c1=O
inactive: [1] 20.6% | [2] 13.2% | [3] 12.6% | [4] 21.9% | [5] 6.7% | [6] 24.1%

O=C1OC(=O)C2CCCCC12 (configuration not stated)
inactive: [1] 29.9% | [2] -11.9% | [3] -11.4% | [4] -48.3% | [5] 8.95% | [6] 18.9%

CCC(=O)c1c(NOC2OCC(OC(C)=O)C(OC(C)=O)C2OC(C)=O)nc(OC)n(C)c1=O (configuration not stated)
inactive: [1] -18.3% | [2] -0.65% | [3] -35.2% | [4] 9.6% | [5] -24.8% | [6] -11.5%

CCc1cccc(C(C)(C)C)c1NC(=S)N/C=C(/C#N)C(N)=O
inactive: [1] 8.2% | [2] -7.45% | [3] 16.9% | [4] 13.7% | [5] -15.9% | [6] 11.8%

COc1ccc2c(-c3cc4ccccc4o3)cc(=O)oc2c1
inactive: [1] -6.4% | [2] -16.9% | [3] -21.3% | [4] 2% | [5] 3% | [6] -31.9%

Cc1cc(N)cc(C)n1
inactive: [1] 22.9% | [2] 28.6% | [3] -14.8% | [4] 0.7% | [5] 11.7% | [6] 11.7%

Cc1cc(N=Nc2ccc(C(=O)O)cc2)c(N)cc1N
inactive: [1] -34.5% | [2] -5.55% | [3] -7.1% | [4] -21.4% | [5] 9.7% | [6] -7.5%

O=C(Nc1c(O)[nH][nH]c1=O)c1ccccc1
inactive: [1] 0.45% | [2] -0.05% | [3] -9.7% | [4] -36% | [5] -15.7% | [6] -0.1%

O=C(N/N=C/C=C/c1ccccc1)c1ccccc1O
inactive: [1] -1.8% | [2] 43% | [3] 56.2% | [4] -31.7% | [5] 43.4% | [6] 29.6%

CCCCOB(OCCCC)Oc1c(C(C)(C)C)cc(C)cc1C(C)(C)C
inactive: [1] 1.5% | [2] -14.2% | [3] -2.55% | [4] 15.5% | [5] -10.2% | [6] -3%
